In PubChem BioAssay AID1159580 (chemical genetic matrix, 2015):
About 2,000 (36%) of roughly 5,500 compounds were called active. About 18% were inconclusive and are not listed. Cut-off read from the data, not from the text of the source: active = normalized growth mostly below about 0.91 (no sharp cut-off); inconclusive = no clear call, values can overlap the other calls; inactive = mostly above about 0.92. The list shows a part of the results.

Assay: chemical genetic growth profiling, strain panel (AID 1159580);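 note: tested at 20 µM; growth read once vehicle control cultures reached saturation at 30 °C; 1 = growth at the plate median or of vehicle wells; lower values mean less growth of the strain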
Settings: growth OD
[1] = S. cerevisiae deletion strains, locus YDL101C, strain DUN1, active compounds read low
[2] = S. cerevisiae deletion strains, locus YHR030C, strain SLT2, active compounds read low

Measured: normalized growth

CC1SC(c2cccnc2)N(c2ccc(Cl)cc2)C1=O (configuration not stated)
inactive: S. cerevisiae deletion strains, locus YAR019C, strain CDC15, active compounds read low 0.948 | S. cerevisiae deletion strains, locus YBL105C, strain PKC1, active compounds read low 0.971 | S. cerevisiae deletion strains, locus YBR135W, strain CKS1, active compounds read low 0.964 | S. cerevisiae deletion strains, locus YBR136W, strain MEC1, active compounds read low 0.959 | S. cerevisiae deletion strains, locus YBR160W, strain CDC28, active compounds read low 0.967 | S. cerevisiae deletion strains, locus YDL017W, strain CDC7, active compounds read low 0.972 | S. cerevisiae deletion strains, locus YDL028C, strain MPS1, active compounds read low 0.955 | [1] 0.928 | S. cerevisiae deletion strains, locus YDL108W, strain KIN28, active compounds read low 0.951 | S. cerevisiae deletion strains, locus YDR226W, strain ADK1, active compounds read low 0.932 | S. cerevisiae deletion strains, locus YFL009W, strain cdc4, active compounds read low 0.931 | S. cerevisiae deletion strains, locus YFL029C, strain CAK1, active compounds read low 0.926 | S. cerevisiae deletion strains, locus YFR003C, strain YPI1, active compounds read low 0.972 | S. cerevisiae deletion strains, locus YFR028C, strain CDC14, active compounds read low 0.945 | S. cerevisiae deletion strains, locus YGR092W, strain DBF2, active compounds read low 0.904 | [2] 0.871 | S. cerevisiae deletion strains, locus YHR205W, strain SCH9, active compounds read low 0.725 | S. cerevisiae deletion strains, locus YIL147C, strain SLN1, active compounds read low 0.952 | S. cerevisiae deletion strains, locus YJL128C, strain PBS2, active compounds read low 0.987 | S. cerevisiae deletion strains, locus YJR016C, strain ILV3, active compounds read low 0.926 | S. cerevisiae deletion strains, locus YJR066W, strain TOR1 (second series), active compounds read low 0.704 | S. cerevisiae deletion strains, locus YKL048C, strain ELM1, active compounds read low 0.922 | S. cerevisiae deletion strains, locus YKL101W, strain HSL1, active compounds read low 0.779 | S. cerevisiae deletion strains, locus YKL193C, strain SDS22, active compounds read low 0.947 | S. cerevisiae deletion strains, locus YML070W, strain DAK1, active compounds read low 0.694 | S. cerevisiae deletion strains, locus YMR001C, strain CDC5, active compounds read low 0.936 | S. cerevisiae deletion strains, locus YMR277W, strain FCP1, active compounds read low 0.969 | S. cerevisiae deletion strains, locus YNL006W, strain LST8, active compounds read low 0.967 | S. cerevisiae deletion strains, locus YNL161W, strain CBK1, active compounds read low 0.953 | S. cerevisiae deletion strains, locus YNL207W, strain RIO2, active compounds read low 0.91 | S. cerevisiae deletion strains, locus YNL222W, strain SSU72, active compounds read low 0.96 | S. cerevisiae deletion strains, locus YOL078W, strain AVO1, active compounds read low 0.937 | S. cerevisiae deletion strains, locus YOR061W, strain CKA2, active compounds read low 0.919 | S. cerevisiae deletion strains, locus YOR329C, strain SCD5, active compounds read low 0.953 | S. cerevisiae deletion strains, locus YPL209C, strain IPL1, active compounds read low 0.969 | S. cerevisiae deletion strains, locus YPR025C, strain CCL1, active compounds read low 0.961 | S. cerevisiae deletion strains, locus YPR106W, strain ISR1, active compounds read low 0.957 | S. cerevisiae deletion strains, locus YPR111W, strain DBF20, active compounds read low 0.965 | S. cerevisiae deletion strains, strain NNK1, active compounds read low 0.944 | S. cerevisiae deletion strains, strain TSCII, active compounds read low 0.946
active: S. cerevisiae deletion strains, locus YDL132W, strain cdc53, active compounds read low 0.894 | S. cerevisiae deletion strains, locus YDL214C, strain PRR2, active compounds read low 0.6 | S. cerevisiae deletion strains, locus YDR052C, strain DBF4, active compounds read low 0.906 | S. cerevisiae deletion strains, locus YDR054C, strain cdc34, active compounds read low 0.828 | S. cerevisiae deletion strains, locus YDR477W, strain SNF1, active compounds read low 0.411 | S. cerevisiae deletion strains, locus YER123W, strain YCK3, active compounds read low 0.466 | S. cerevisiae deletion strains, locus YER133W, strain GLC7, active compounds read low 0.421 | S. cerevisiae deletion strains, locus YFR019W, strain FAB1, active compounds read low 0.43 | S. cerevisiae deletion strains, locus YGR040W, strain KSS1, active compounds read low 0.397 | S. cerevisiae deletion strains, locus YGR052W, strain FMP48, active compounds read low 0.374 | S. cerevisiae deletion strains, locus YHR079C, strain IRE1, active compounds read low 0.441 | S. cerevisiae deletion strains, locus YHR082C, strain KSP1, active compounds read low 0.4 | S. cerevisiae deletion strains, locus YJL095W, strain BCK1, active compounds read low 0.215 | S. cerevisiae deletion strains, locus YJL157C, strain FAR1, active compounds read low 0.635 | S. cerevisiae deletion strains, locus YJR066W, strain TOR1, active compounds read low 0.284 | S. cerevisiae deletion strains, locus YKL067W, strain YNK1, active compounds read low 0.673 | S. cerevisiae deletion strains, locus YKL203C, strain TOR2, active compounds read low 0.331 | S. cerevisiae deletion strains, locus YLR113W, strain HOG1, active compounds read low 0.455 | S. cerevisiae deletion strains, locus YLR133W, strain CKI1, active compounds read low 0.478 | S. cerevisiae deletion strains, locus YLR403W, strain SFP1, active compounds read low 0.346 | S. cerevisiae deletion strains, locus YMR205C, strain PFK2 (second series), active compounds read low 0.64 | S. cerevisiae deletion strains, locus YNL020C, strain ARK1, active compounds read low 0.599 | S. cerevisiae deletion strains, locus YNL183C, strain NPR1, active compounds read low 0.393 | S. cerevisiae deletion strains, locus YNL307C, strain MCK1 (second series), active compounds read low 0.462 | S. cerevisiae deletion strains, locus YOR119C, strain RIO1, active compounds read low 0.295 | S. cerevisiae deletion strains, locus YOR231W, strain MKK1, active compounds read low 0.47 | S. cerevisiae deletion strains, locus YPL031C, strain PHO85, active compounds read low 0.434 | S. cerevisiae deletion strains, locus YPL153C, strain RAD53, active compounds read low 0.47 | S. cerevisiae deletion strains, locus YPL204W, strain HRR25, active compounds read low 0.46 | S. cerevisiae deletion strains, locus YPL256C, strain CLN2, active compounds read low 0.435

O=C1CSC(c2cccnc2)N1c1ccc(C2CCCCC2)cc1 (configuration not stated)
inactive: S. cerevisiae deletion strains, locus YAL013W, strain DEP1, active compounds read low 1 | S. cerevisiae deletion strains, locus YBR229C, strain ROT2, active compounds read low 1.01 | [1] 1.03 | S. cerevisiae deletion strains, locus YDL134C, strain PPH21, active compounds read low 0.941 | S. cerevisiae deletion strains, locus YDR150W, strain NUM1, active compounds read low 1.05 | S. cerevisiae deletion strains, locus YEL061C, strain CIN8, active compounds read low 0.999 | S. cerevisiae deletion strains, locus YGR078C, strain PAC10, active compounds read low 1.01 | [2] 1.28 | S. cerevisiae deletion strains, locus YHR087W, strain rtc3, active compounds read low 1.02 | S. cerevisiae deletion strains, locus YJR043C, strain POL32, active compounds read low 1.02 | S. cerevisiae deletion strains, locus YJR075W, strain HOC1, active compounds read low 0.941 | S. cerevisiae deletion strains, locus YKL190W, strain CNB1, active compounds read low 0.945 | S. cerevisiae deletion strains, locus YLR039C, strain RIC1, active compounds read low 0.926 | S. cerevisiae deletion strains, locus YLR058C, strain SHM2 (second series), active compounds read low 0.991 | S. cerevisiae deletion strains, locus YLR085C, strain ARP6, active compounds read low 0.917 | S. cerevisiae deletion strains, locus YLR262C, strain YPT6, active compounds read low 0.888 | S. cerevisiae deletion strains, locus YML094W, strain GIM5, active compounds read low 1.07 | S. cerevisiae deletion strains, locus YMR219W, strain ESC1, active compounds read low 1.02 | S. cerevisiae deletion strains, locus YMR263W, strain SAP30, active compounds read low 1.06 | S. cerevisiae deletion strains, locus YNL153C, strain GIM3, active compounds read low 1.01 | S. cerevisiae deletion strains, locus YNL298W, strain CLA4 (second series), active compounds read low 0.951 | S. cerevisiae deletion strains, locus YNL322C, strain KRE1, active compounds read low 1 | S. cerevisiae deletion strains, locus YNR030W, strain Alg12, active compounds read low 0.963 | S. cerevisiae deletion strains, locus YPL055C, strain LGE1, active compounds read low 1.04 | S. cerevisiae deletion strains, locus YPL241C, strain CIN2, active compounds read low 1.09 | S. cerevisiae deletion strains, locus YPR135W, strain CTF4, active compounds read low 0.832 | S. cerevisiae strains, strain wild type, active compounds read low 0.96
